# From publication PMC13083723 (Patterns, 2026)
# Screen size: about 5,400 compounds; about 190 (3.5%) showed an effect of 50% or more. For the sample, strong results were picked, then their nearest neighbours and some compounds at random.
# System: Vero-E6
# Test: primary screen, phospholipidosis by LipidTOX staining; higher = more effect of the substance
# Settings: 10 µM
# Procedure: To measure drug-induced PLD in Vero-E6 cells, we used the HCS LipidTOX Red Phospholipidosis Detection Reagent (Invitrogen, #H34351), which is non-toxic to cell growth and remains well retained after aldehyde fixation. In this setup, compounds (at 10 μM concentration) and controls (amiodarone: 10 μM concentration; DMSO: 0.1 v/v %) were added to clear-bottom, 384-well plates (PhenoPlate 384-well, black, optically clear flat bottom, tissue-culture treated, Revvity #6057302) using the Echo Liquid Handler (Labcyte).
row,Structure (SMILES),result_ITMP
1,CCN(CC)CCOc1ccc(/C(=C(\Cl)c2ccccc2)c2ccccc2)cc1,108%
2,Cc1ccccc1C(c1ccccc1C)N1C2CCC1CC(O)(c1ccccc1)C2 (stereo not drawn),-2.82%
3,C[C@H](N)C(=O)N[C@@]1(C(=O)O)C[C@@H](Sc2nnc[nH]2)[C@H]2[C@H](C(=O)O)[C@H]21,-1.74%
4,Clc1ccc2c(c1)C(N1CCNCC1)=Nc1ccccc1O2,70%
5,CN(C)CCOC1=Cc2ccccc2Sc2ccc(Cl)cc21,13.9%
6,Cn1cc(-c2ccc3ncc(Cc4ccc5ncccc5c4)n3n2)cn1,3.96%
7,O=C([O-])P(=O)([O-])[O-],-2.03%
8,Clc1cccc(N2CCNCC2)c1,4.14%
9,OC[C@@H](O)[C@@H](O)[C@@H](O)CO,-6.6%
10,C[C@]12CC[C@H]3[C@@H](CCC4=CC(=O)CC[C@@H]43)[C@@H]1CC[C@@H]2O,-1.6%
11,CC(C)c1ccc(C(=O)c2cccs2)c(SCCCCCCCCN(C)C)n1,77%
12,CNC(=O)c1nn(C)c2c1C(C)(C)Cc1cnc(Nc3ccc(N4CCN(C)CC4)cc3)nc1-2,54.6%
13,CCOC(=O)c1ccc(OCCC2CCN(c3ccc(C)nn3)CC2)cc1,-2.25%
14,COc1ccccc1N1CCN(CCN2C(=O)c3ccccc3C(C)(C)C2=O)CC1,2.7%
15,CN1CCC(=C2c3ccccc3C=Cc3ccccc32)CC1,77.3%
16,O=C1[C@@H]2[C@H]3CC[C@H](C3)[C@@H]2C(=O)N1CCCCN1CCN(c2ncccn2)CC1,-0.39%
17,COc1ccc(CCN(C)CCCN2CCc3cc(OC)c(OC)cc3CC2=O)cc1OC,-1.11%
18,CCCCCCCCCCCCCCCC(=O)OCCC1CCN(CCCN2c3ccccc3Sc3ccc(S(=O)(=O)N(C)C)cc32)CC1,-5.2%
19,C=CCn1c(=O)n([C@@H]2O[C@H](CO)[C@@H](O)[C@H]2O)c2nc(N)nc(O)c21,-1.06%
20,CN1CCN(c2ccc(-c3cccc(CN4CCOCC4)c3)cc2NC(=O)c2c[nH]c(=O)cc2C(F)(F)F)CC1,-0.45%
21,CCCCCCCCCCCCCCCC=O,-3.07%
22,c1ccc(CN(CC2=NCCN2)c2ccccc2)cc1,16.9%
23,CC(C)(C)c1ccc(C(O)CCCN2CCC(C(O)(c3ccccc3)c3ccccc3)CC2)cc1 (stereo not drawn),-4.73%
24,Cn1cc(C2=C(c3cn(CCCSC(=N)N)c4ccccc34)C(=O)NC2=O)c2ccccc21,15.8%
25,COc1ccc2cc1Oc1ccc(cc1)C[C@H]1c3c(cc4c(c3Oc3cc5c(cc3OC)CCN(C)[C@@H]5C2)OCO4)CCN1C,57%
26,O=C(Nc1ccc(F)cc1)N1CCc2ccccc2C1c1ccc(C(F)(F)F)cc1 (stereo not drawn),-0.7%
27,O=C(O)CCc1ccc(NCc2cccc(Oc3ccccc3)c2)cc1,-4.86%

row,Structure (SMILES),result_ITMP
1,CC(C)c1nc(N(C)S(C)(=O)=O)nc(-c2ccc(F)cc2)c1/C=C/[C@@H](O)C[C@@H](O)CC(=O)[O-],-8.19%
2,CN1[C@@H]2CC[C@H]1C[C@@H](OC(=O)C(O)c1ccccc1)C2 (stereo partly drawn),-3.26%
3,COc1cc(NC(=O)c2ccc(-c3ccc(Cl)cc3)o2)cc(OC)c1,2.29%
4,CCc1cccc(CC)c1NC(=O)N1Cc2[nH]nc(NC(=O)c3ccc(N4CCN(C)CC4)cc3)c2C1,3.48%
5,CNCCC=C1c2ccccc2C=Cc2ccccc21,42.4%
6,c1cc2c(c(N3CCNCC3)c1)OCCO2,-1.86%
7,CN1CCN2c3ccccc3Cc3ccccc3C2C1 (stereo not drawn),15.9%
8,COCCCC/C(=N\OCCN)c1ccc(C(F)(F)F)cc1,48.9%
9,CC(=O)Nc1ccc(C(=O)NC(C)(C)C)cc1,-9.36%
10,O=C(O)COc1nn(Cc2ccccc2)c2ccccc12,0%
11,O=C(N[C@H]1CN2CCC1CC2)c1cc2cccc(Cl)c2s1,100%
12,COc1ccc(NS(=O)(=O)c2ccc(I)cc2)cc1N1CCN(C)CC1,16.4%
13,CN(C)CCC=C1c2ccccc2CCc2ccccc21,39.7%
14,Cc1cccc(C)c1NC(=O)CN1CCN(CCCC(c2ccc(F)cc2)c2ccc(F)cc2)CC1,52.6%
15,COc1ccc(C(=O)/C(Br)=C/C(=O)[O-])cc1,7.96%
16,CC(C)(O)CC(=O)[O-],-6.24%
17,CO[C@H]1C[C@H](O[C@H]2CC[C@@]3(C)[C@H](CC[C@@H]4[C@@H]3CC[C@]3(C)[C@@H](C5=CC(=O)OC5)[C@@H](OC(C)=O)C[C@]43O)C2)O[C@@H](C)[C@@H]1O,-2.23%
18,CO[C@@H]1[C@@H](OC(N)=O)[C@@H](O)[C@H](Oc2ccc3c([O-])c(NC(=O)c4ccc(O)c(CC=C(C)C)c4)c(=O)oc3c2C)OC1(C)C,-3.28%
19,C[C@H](CCC(=O)[O-])[C@H]1CCC2C3C(=O)CC4CC(=O)CC[C@]4(C)C3CC(=O)[C@@]21C (stereo partly drawn),4.65%
20,CC(C)c1cnn2c(NCc3ccccc3)cc(NCCCCCCN)nc12,53.6%
21,Cc1cc2nc3c(=O)[nH]c(=O)nc-3n(C[C@@H](O)[C@@H](O)[C@@H](O)COP(=O)([O-])O)c2cc1C,1.6%
22,C[C@@H]1N=C(N)NC(N(C)C)=N1,-2.11%
23,C[C@@H]([C@H](C)O)[C@H](N)C(=O)O,0.75%
24,OCCN1CCN(CCCN2c3ccccc3Sc3ccc(C(F)(F)F)cc32)CC1,60.4%
25,CN(C)[C@@H](CCOc1cccc2ccccc12)c1ccccc1,43.4%
26,CCN1CCC(n2cc(CNc3cc(Cl)c4ncc(C#N)c(Nc5ccc(F)c(Cl)c5)c4c3)nn2)CC1,9.34%
27,CN[C@@H]1C[C@@H](c2ccc(Cl)c(Cl)c2)c2ccccc21,71.1%
